The list is not random: actives were taken first. Their share in the collection is about 3.5%.
Bim-Mcl-1 – inhibitors of Bim peptide binding to Mcl-1, primary screen, biochemical, bead-based flow cytometry, multiplex; Induced myeloid leukemia cell differentiation protein Mcl-1 (Homo sapiens), Q07820; Bim peptide-Mcl-1 binding; inhibition, % at 10 µM; 0.1% of 190,000 active; in the data active means inhibition above about 40%
Hck Nef HTS – inhibitors of Nef-activated human Hck kinase, primary screen, biochemical, Z-Lyte FRET, 384-well, Hck-YEEI; Tyrosine-protein kinase HCK (Homo sapiens), P08631; Recombinant Hck-YEEI plus Nef, Z-Lyte FRET kinase assay; inhibition, % at 20 µM; 0.68% of 220,000 active; AID 463187, 2010;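 active means Hck-Nef kinase inhibition above about 50%, limit read from the data; inactive means inhibition below that limit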
Target sequence (P08631 whole entry, looked up): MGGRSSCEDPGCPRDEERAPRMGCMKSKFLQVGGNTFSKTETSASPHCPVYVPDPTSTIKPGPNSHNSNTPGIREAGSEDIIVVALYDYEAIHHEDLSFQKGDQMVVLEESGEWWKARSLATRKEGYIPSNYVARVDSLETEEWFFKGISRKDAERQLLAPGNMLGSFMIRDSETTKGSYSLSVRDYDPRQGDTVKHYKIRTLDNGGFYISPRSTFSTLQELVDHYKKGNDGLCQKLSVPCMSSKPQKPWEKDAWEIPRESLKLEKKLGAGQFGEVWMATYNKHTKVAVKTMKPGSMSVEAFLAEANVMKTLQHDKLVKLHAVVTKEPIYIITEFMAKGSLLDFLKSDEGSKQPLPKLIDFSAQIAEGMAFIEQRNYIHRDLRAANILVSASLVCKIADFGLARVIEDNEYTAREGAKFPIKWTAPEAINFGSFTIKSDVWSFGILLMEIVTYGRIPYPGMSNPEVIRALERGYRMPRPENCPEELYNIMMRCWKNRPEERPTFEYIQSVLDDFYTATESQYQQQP
eIF4E-4G inh – eIF4E–eIF4G protein interaction inhibitors, primary screen, biochemical, uHTS, TR-FRET, eIF4GI fragment | Eukaryotic translation initiation factor 4E (Mus musculus) + Eukaryotic translation … | TR-FRET eIF4E-eIF4GI(517-606) binding, 2 h | inhibition, % at 21.7 µM | 0.37% of 220,000 active | AID 782, 2007;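 active means inhibition above about 30%, limit read from the data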
Mcl1 Noxa PPI – Mcl-1/Noxa binding inhibitors, primary screen, biochemical, TR-FRET, 1536-well; Induced myeloid leukemia cell differentiation protein Mcl-1 (Homo sapiens), Q07820; TR-FRET Mcl-1/Noxa peptide binding, 2 h; 1.5% of 220,000 active; inhibition, % at 21.7 µM;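 active means compounds that cut the protein-peptide binding signal by more than 50% relative to plate controls in a single-dose test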;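 further: His-tagged Mcl-1 with rhodamine Noxa BH3 peptide and terbium anti-His antibody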
14-3-3 Bad PPI – inhibitors of 14-3-3 zeta/Bad binding, primary screen, biochemical, TR-FRET, bovine 14-3-3 zeta; inhibition, % at 21.7 µM; 0.71% of 220,000 active; 14-3-3 protein zeta/delta (Bos taurus), P63103; TR-FRET 14-3-3zeta/Dy647-pBad peptide displacement, 1 h;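 active means inhibition above about 70%, limit read from the data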
Mcl1 Bid PPI – Mcl-1/Bid binding inhibitors, primary screen, biochemical, TR-FRET, 1536-well | Induced myeloid leukemia cell differentiation protein Mcl-1 (Homo sapiens), Q07820 | TR-FRET Mcl-1/Bid-Dy647 peptide binding | inhibition, % at 21.7 µM | 0.97% of 220,000 active | AID 1021, 2008;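 active means compounds that cut the binding signal by more than half at the single screening dose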;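 further: His-tagged Mcl-1 with europium anti-His antibody binding Bid BH3 peptide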
Of the large screens only hits and unclear results are named; the others gave an inactive call; [ ] = dose if it differs, or a comment.

CN(/N=C/c1ccc(O)cc1O)c1ncc(C(F)(F)F)cc1Cl	none (no result: Bim-Mcl-1)
CC(=O)c1ccc(S(=O)(=O)Nc2ccc(-c3ccc4nnc(C)n4n3)cc2)cc1	Mcl1 Noxa PPI 55
COc1ccc(-c2cc(C(=O)OC(C)C(=O)Nc3c(C)n(C)n(-c4ccccc4)c3=O)c3ccccc3n2)cc1 (stereo unspecified)	none
CCOC(=O)c1c(CN2CCN(C)CC2)oc2ccc(OC)cc12	14-3-3 Bad PPI 79
C=CCOC(=O)C1=C(C)NC(SCC(=O)N(CC)CC)=C(C#N)C1c1ccccc1 (stereo unspecified)	none
COC(=O)c1cccc(NC(=S)Nc2cccc(Cl)c2Cl)c1	Mcl1 Bid PPI 98
CNC(=S)N/N=C(\C)c1ccc(C)c(C)c1	none
O=c1oc2ccccc2c2oc3cc(O)c(O)cc3c12	Mcl1 Noxa PPI 98 (no result: Bim-Mcl-1)
O=C(O)C1C2C=CC(C2)C1C(=O)NCc1cccs1 (stereo unspecified)	none
COc1cc(/C=N/Nc2nc(-c3ccc(S(=O)(=O)N(C)C)cc3)cs2)ccc1O	eIF4E-4G inh 44 (no result: Bim-Mcl-1)
Cc1[nH]c2ccccc2c1/C=N\NC(=O)CNc1ccc2c(c1)OCO2	Mcl1 Noxa PPI 56
COc1cc(/C=C2\C(=O)NN(c3ccccc3)C2=O)cc([N+](=O)[O-])c1O	Mcl1 Noxa PPI 51
O=Cc1cnc(N2CCOCC2)nc1	none
COc1cccc(NC(=O)c2cc3c(=O)n4ccccc4nc3n(CC(C)C)c2=N)c1	none
CCn1cc(/C=N\NC(=O)Cc2ccc([N+](=O)[O-])cc2)c(C)n1	none
Cc1cccc(C)c1NC(=O)N1C2CCC1CC(O)(c1cccnc1)C2 (stereo unspecified)	Mcl1 Noxa PPI 53
O=C(CNc1ccc2ccccc2c1)N/N=C/C=C/c1cccc([N+](=O)[O-])c1	Mcl1 Noxa PPI 76.9
CC(C)[C@H](NC(=O)Cc1ccccc1)C(=O)OCc1cc(=O)n2c(n1)sc1ccccc12	Mcl1 Noxa PPI 76
COc1cc(CN2CCC(C(=O)NC3CCCC3)CC2)ccc1O	14-3-3 Bad PPI 77
COc1ccc(-c2cnc3c(c2)CCC3(C#N)C#N)cc1	none
Cc1nc(SCC(=O)Nc2cc(Cl)ccc2[N+](=O)[O-])nc(C)c1C	Mcl1 Bid PPI 95
COC(=O)c1ccccc1NC(=O)c1ccc(COc2ccc3c(c2)CCC3)cc1	Mcl1 Bid PPI 58
O=C(Oc1ccc2ccc(=O)oc2c1)c1cccs1	Hck Nef HTS 56.1
CCCN1CCC(=NNC(=O)c2ccc(Br)o2)CC1	eIF4E-4G inh 39
COc1ccc([N+](=O)[O-])cc1NC(=O)CSc1nccc(C)n1	Mcl1 Noxa PPI 57
CCOC(=O)c1c(NC(=O)CCNCc2ccco2)sc2c1CCC2	none (no result: Bim-Mcl-1)
Cc1nc(NC(=O)c2ccco2)sc1-c1csc(Nc2ccc(Cl)cc2Cl)n1	Mcl1 Noxa PPI 100, 14-3-3 Bad PPI 87[fluorescence artefact?], Mcl1 Bid PPI 87
Cc1csc2c(N3CCN(C(=S)Nc4ccc(F)cc4F)CC3)ncnc12	none (no result: Bim-Mcl-1)
COc1cc2c(C#N)c(N3CCN(C)CC3)nc(N)c2c(N)n1	none
COc1ccc(C(=O)CSc2nnc(-c3ccco3)n2C)cc1	none
O=C1C=C(NNC(=O)c2cccnc2)CC(c2ccco2)C1 (stereo unspecified)	none
COc1ccc(C(=O)N/C(=C\c2ccc3c(c2)OCO3)C(=O)NCCc2nc3ccccc3[nH]2)cc1	none
CC(=O)N(C1=C(O)c2ccccc2C(=O)C1=O)C1CCCCC1	none
